Results published in PubChem BioAssay.

test system: PRMT1 (protein arginine N-methyltransferase 1); assay: PRMT1 binders on small-molecule microarrays, primary screen, biochemical, small-molecule microarray, 635 nm fluorescence (AID 1088); settings: small-molecule microarray binding, higher = more signal

| Compound | composite z-score |
| --- | --- |
| C[C@@]1([C@@H](NS(=O)(=O)c2cccc3cccnc23)c2ccc(-c3ccccc3)cc2)C[C@H]1C1CCCCC1 | 0.79 |
| O=C1O[C@H](c2ccccc2)[C@H](c2ccccc2)N2[C@H]1[C@@H](C(=O)N1CCN(c3ncccn3)CC1)[C@]1(C(=O)Nc3ccc(C#CC4(O)CCCCCC4)cc31)[C@H]2c1ccc(O)cc1 | 1.55 |
| C=CCC(OC(C)=O)[C@@H]1[C@@H](N(Cc2ccc(-c3ccccc3)cc2)C(=O)Cc2ccc(OC)cc2)c2cc(OCCCO)ccc2N1C(=O)c1ccc2ccccc2c1 (stereo not given in full) | 0.238 |
| O=C(NC1CC1)[C@@H]1c2ccccc2C(=O)N(C2CCCCC2)[C@H]1c1ccc(CO)cc1 | 0.384 |
| COC(=O)[C@@]1(Cc2ccccc2)[C@H]2c3cc(C(=O)N(C)C)n(Cc4nc5ccccc5[nH]4)c3C[C@H]2CN1C(=O)c1ccccc1 | 0.964 |
| C=CCOC(=O)[C@@H]1[C@H]2C(=O)O[C@H](c3ccccc3)[C@H](c3ccccc3)N2[C@H](c2ccc(OCCOC(=O)[C@@H]3C[C@@H]4C(=O)N[C@@H](CC(C)C)C(=O)N4[C@@H]3c3ccc(O)cc3)cc2)[C@@]12C(=O)Nc1ccc(I)cc12 | 1.56 |
| COCCOC(=O)N1C(=O)[C@@]2(c3cc(C#CCNC(N)=O)ccc31)[C@H](C(N)=O)[C@H]1C(=O)O[C@H](c3ccccc3)[C@H](c3ccccc3)N1[C@@H]2c1ccc(O)cc1 | 0.46 |
| C=CCNC(=O)[C@H]1[C@@H]2C(=O)O[C@@H](c3ccccc3)[C@@H](c3ccccc3)N2[C@@H](c2ccc(OCCO)cc2)[C@]12C(=O)Nc1ccc(C#Cc3ccc(OC)cc3)cc12 | 1.56 |
| CN1C(=O)C2C=CC(C(O)c3ccc(I)cc3)N(N(c3ccccc3)c3ccccc3)C2C1=O (stereo not given) | 0.364 |
| Cc1ccc(S[C@]2(C(=O)NCc3ccccc3)CC(=O)N(Cc3ccccc3Cl)[C@@H]2c2ccc(CO)cc2)cc1 | 1.17 |
| C[C@]1(C(=O)O)c2ccccc2C(=O)N(Cc2cc(C(F)(F)F)cc(C(F)(F)F)c2)[C@H]1c1ccc(CO)cc1 | 1.43 |
| COC(=O)C(CC#Cc1ccc2c(c1)[C@]1(C(=O)N2)[C@H](C(N)=O)[C@H]2C(=O)O[C@H](c3ccccc3)[C@H](c3ccccc3)N2[C@@H]1c1ccccc1OCCO)C(=O)OC | 1.56 |
| COC(=O)[C@@]1(Cc2ccc(F)cc2)[C@H]2c3cc(C(=O)N(C)C)n(Cc4ccc(C(F)(F)F)nc4)c3C[C@H]2CN1C(=O)c1ccccc1 | 1.32 |
| CCN1C(=O)C2CC(=O)C3C(CN(S(=O)(=O)c4ccc(C)cc4)C3c3ccc(C)cc3)C2C1=O (stereo not given) | 0.751 |
| C=C[C@H](OC)[C@@H](O)c1ccc(OC)c(O)c1 | -1.84 |
| CCCCCN1CC=CC23O[C@@H]4/C=C\CCCOC(=O)C4[C@H]2C(=O)N(CCCCCO)[C@@H]3C1=O (stereo not given in full) | -0.409 |
| CC(C)C[C@H]1NC(=O)CNC(=O)[C@@]23C(=O)N[C@@H](Cc4ccccc4)C2[C@H](C)[C@@]2(C)O[C@H]2C3/C=C/C/C=C\CNC1=O (stereo not given in full) | 1.08 |
| C=CCNC(=O)[C@@H]1[C@H]2C(=O)O[C@H](c3ccccc3)[C@H](c3ccccc3)N2[C@H](c2ccc(OCCO)cc2)[C@@]12C(=O)Nc1ccc(C#CCNC(N)=O)cc12 | 0.872 |

| Compound | composite z-score |
| --- | --- |
| CC(C)[Si](C#Cc1ccccc1)(O[C@H](c1ccccc1)c1cn(Cc2ccccc2)nn1)C(C)C | 1.02 |
| C=C(C(=O)CC[C@@H](OC(=O)c1cccnc1)c1cccc(OCCO)c1)C(C)C | 0.271 |
| CCCCN1CC=CC23O[C@@H]4/C=C\CCC(C)OC(=O)C4[C@H]2C(=O)N(CCO)[C@@H]3C1=O (stereo not given in full) | -0.314 |
| O=C/C=C/c1ccc(-c2ccccc2)cc1 | -0.645 |
| COc1cc(CO)cc(I)c1O[C@H]1C=C(C(=O)NCCO)C[C@@H](N(CCN2CCOCC2)C(=O)C2CCCO2)[C@@H]1O (stereo not given in full) | -0.15 |
| CC(C)C[C@@H]1NC(=O)[C@H]2C[C@@H](C(=O)O)[C@@H](c3cccc(OCCO)c3)N2C1=O | 0.779 |
| COc1cc(Cc2cc3c(c(CCc4ccccc4)n2)[Si](C(C)C)(C(C)C)O[C@H]3c2ccccc2)cc(OC)c1OC | -0.651 |
| C=CCNC(=O)[C@@H]1[C@H]2C(=O)O[C@H](c3ccccc3)[C@H](c3ccccc3)N2[C@H](c2ccc(O)cc2)[C@@]12C(=O)Nc1ccc(C#CC3=CCCCC3)cc12 | 1.55 |
| Cc1cccc([C@H]2C[C@H]3C(Br)=C[C@@]2(CO)C(=O)[C@]32CO2)c1 | 0.378 |
| COCCOC(=O)N1C(=O)[C@@]2(c3cc(C#CCCO)ccc31)[C@H](C(=O)N1CCN(c3ncccn3)CC1)[C@H]1C(=O)O[C@H](c3ccccc3)[C@H](c3ccccc3)N1[C@@H]2c1ccc(OCCO)cc1 | 1.53 |
| COC(=O)[C@H](Cc1ccccc1)N1CC(C)(OC)O[C@@H](Cc2ccccc2)[C@H]1/C=C/C1CC1 (stereo not given in full) | 0.38 |
| CCOC(=O)C1=CCC(c2ccncc2)N(S(=O)(=O)c2ccc(C)cc2)C1 (stereo not given) | 1.36 |
| COC(=O)[C@@]1(Cc2ccc(F)cc2)[C@H]2c3cc(C(=O)N4CCCC4)n(Cc4ccc(C(F)(F)F)nc4)c3C[C@H]2CN1C(=O)c1ccccc1 | 0.428 |
| COCCOC(=O)N1C(=O)[C@@]2(c3cc(C#CCNC(N)=O)ccc31)[C@H](c1ccccc1OCCO)N1[C@H](c3ccccc3)[C@H](c3ccccc3)OC(=O)[C@H]1[C@@H]2C(=O)N1CCCCCCC1 | 1.49 |
| CCCCC(=C=CC[C@@H](O)c1ccccc1OCCO)C[C@@H](O)c1ccccn1 | 1.35 |
| O=C(NCC(F)(F)F)[C@@H]1c2ccccc2C(=O)N(Cc2cc(C(F)(F)F)cc(C(F)(F)F)c2)[C@H]1c1ccc(CO)cc1 | 0.648 |
| CC(CO)N1C(=O)[C@@H]2[C@H]3C(=O)OCC=C[C@H]3OC23C=CCN(c2ccc4ccccc4c2)C(=O)[C@@H]13 (stereo not given in full) | -0.534 |
